Measured values: PubChem BioAssay (NCI)
This is part of a sample that, as a whole, favours compounds with a hit. Of some 83,000 tested, about 20% had one in any assay.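 96-well plates, one dose, 48 hours. Percent growth reported; active if below 10.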 Unmarked numbers belong to inactive results. Calls of active or inactive are those of the source.

What follows are molecules tested on DU-145 prostate (assay: NCI-60 one-dose screen, 48 h (100 = growth as untreated, 0 = no growth, -100 = all killed)). Conditions: 10 µM unless noted.

Compound | growth
CCN(CC)S(=O)(=O)c1ccc2[nH]c(=O)cc(C(=O)Nc3ccc(OC)cc3OC)c2c1 | 157%
COc1ccc(/C=C/C(=O)OCC(=O)NNC(=O)c2ccccc2)cc1OC | 101%
COc1ncc(-c2ccc3ncnc(Nc4cccc(Cl)c4)c3c2)cc1N(S(C)(=O)=O)S(C)(=O)=O | 54.8%
Cc1c(C(=O)NCc2ccccc2)[n+](=O)c2cc(F)ccc2n1[O-] | 99.8%
COc1cc(Br)c(OC)cc1Br | 106%
CN1CCN(CCCOc2ccc3nc(Nc4ccc(C(F)(F)F)c(Cl)c4)ccc3c2)CC1 | 20.1%
CC(=O)c1cc(C(=O)c2ccc3c(c2)Sc2ccccc2N3)c2cc(C)ccn12 | 0.638% (active)
Cc1cc(C(=O)O)c(N)c(C)n1 | 110%
c1ccc2c(c1)Oc1ccccc1C2C1c2ccccc2Oc2ccccc21 | 93.6%
CC/C=C\C[C@H](O)C/C=C1/C(=O)C(Cl)=C[C@@H]1C/C=C\CCCC(=O)O | 75.9%
O=C(Nc1ccc(I)cc1)c1cc([N+](=O)[O-])ccc1O | 51.4%
O=C(CSc1nc(-c2ccc(Cl)cc2)cn1-c1ccc(Cl)cc1)c1ccc(Br)cc1 | 90.9%
N#CC1=C(N)n2nc(-c3ccncc3)nc2NC1c1cccc2ccccc12 (stereo not given) | 93.3%
Cc1ccc2nc(-c3c(CCCO)noc3N)[nH]c(=O)c2c1 | 117%
COc1ccc(/C(=N\O)c2cc(OC)c(OC)c(OC)c2)c(OC)c1N | 15.3%
